Resorufin autofl: compounds fluorescent in resorufin spectral region; Compound fluorescence, resorufin region 547/598 nm, buffer; active compounds read high; max dye-equivalent concentration, M; 0.04% of 59,000 active
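Compounds in 100 mM Tris, pH 8.0, incubated 15 min at room temperature, then fluorescence read at 547 nm excitation/598 nm emission. Signal converted to dye-equivalent concentration via an on-plate six-point resorufin standard curve, per compound concentration.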
Rhodamine autofl: compound fluoresces in the rhodamine spectral region | AID 594 | Rhodamine-region fluorescence, 547/598 nm, Tris buffer; active compounds read high | 0.05% of 59,000 active | max dye-equivalent concentration, M; in the data active = max dye-equivalent concentration above about 11 nM; inconclusive = between about 1.1 nM and that limit
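Compound fluorescence in 100 mM Tris, pH 8.0, read after 15 min at room temperature with 547 nm excitation and 598 nm emission. Output is dye-equivalent concentration from an on-plate rhodamine standard series.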
A488 fluor: compound autofluorescence in A488 spectral region | max dye equivalency, M | 0.1% of 59,000 active | AID 591 | compound autofluorescence, A488 spectral region, dye equivalency; Compound Type: qHTS ECL - MLSMR
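Intrinsic compound fluorescence is measured in 100 mM Tris buffer at pH 8.0 following 15 min incubation at room temperature. Intensities at 480 nm excitation/540 nm emission are calibrated to an on-plate A488 concentration series, giving dye-equivalent concentrations.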
TexasRed autofl: compounds fluorescent in Texas Red spectral region. Compound fluorescence, Texas Red channel, 547/618 nm; active compounds read high. max dye-equivalent concentration, M. 0.06% of 59,000 active; in the data active = max dye-equivalent concentration above about 10 nM; inconclusive = between about 1.1 nM and that limit
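Compound fluorescence was read after 15 min at room temperature in 100 mM Tris, pH 8.0, using 547 nm excitation and 618 nm emission across a concentration series. It was expressed as Texas Red dye-equivalent concentration from an on-plate standard curve.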
A647 autofl: A647 region autofluorescence. Compound fluorescence, A647 channel (570/671 nm), Tris buffer. AID 592. max dye-equivalent concentration, M. 59,000 tested, under 10 active
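Compound fluorescence was measured in 100 mM Tris buffer, pH 8.0, after 15 min at room temperature, using 570 nm excitation and 671 nm emission filters. Signal was normalized to a per-plate Alexa 647 standard curve and expressed as dye-equivalent concentration at each compound concentration.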
Fluorescein autfl: compound autofluorescence in fluorescein spectral region; Compound autofluorescence, 480/540 nm, fluorescein-equivalent; active compounds read high; max fluorescein-equivalent concentration, M; 0.91% of 59,000 active; AID 593; in the data active = max fluorescein-equivalent concentration above about 10 nM; inconclusive = between about 1.1 nM and that limit
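Spectral profiling of library compounds in the fluorescein window (480 nm excitation, 540 nm emission) after 15 min at room temperature in pH 8.0 Tris (100 mM). Values are dye-equivalent concentrations.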
Large screens that a line does not name were inactive; ! = not confirmed by another sample. Most compounds without a hit are left out; they make up all but 0.95% or so of the library. Unless noted, the rule behind the calls is not given here.

CCCCn1c(CN2CCN(C)CC2)nc2ccccc21	none
NC(=O)N1c2ccccc2C=Cc2ccccc21	Fluorescein autfl inconclusive
CN1CC=C2C(C#N)=C(N)C(C#N)(C#N)C(CCc3ccccc3)C2C1 (stereo unspecified)	A488 fluor inconclusive, TexasRed autofl inconclusive, Fluorescein autfl 4.33e-08M
CCC1(C)Cc2c(C#N)c(N)sc(=S)c2CO1 (stereo unspecified)	Fluorescein autfl 1.03e-08M
COc1ccccc1CN1CC[C@@]2(CCCN(C(=O)c3ccncc3)C2)C1	none
CC[C@H](CN(C)C)C(=O)c1ccco1	Fluorescein autfl inconclusive
CCCN(CCC)C(=O)[C@@H](CCC(=O)O)NC(=O)c1ccccc1	TexasRed autofl inconclusive, Fluorescein autfl inconclusive
Cc1ccc2[nH]c3c(c2c1)CN(C(=O)CN1CCSCC1)CC3	TexasRed autofl inconclusive, Fluorescein autfl inconclusive
COc1ccc(-c2ccc(-c3noc(-c4ccccc4C)n3)c(OC)n2)cc1	TexasRed autofl inconclusive, Fluorescein autfl 1.2e-08M
CN1CCN(Cc2nc3cccc4c3c([n+]2[O-])-c2ccccc2-4)CC1	Fluorescein autfl 1.4e-08M
Cn1ncc(N=Cc2ccccc2O)c1C(=O)Nc1ccccc1	none
CO/N=C(\C(=O)N[C@@H]1C(=O)N2C(C(=O)O)=C(CSc3nc(=O)c(O)nn3C)CS[C@@H]12)c1csc(N)n1	Fluorescein autfl inconclusive
O=c1c(-c2cccc(Cl)c2)nc2cncnc2n1Cc1ccccc1	Fluorescein autfl inconclusive
Cc1ccc(/C=C/C2=Cc3c(sc(NC(=O)CSc4n[nH]c(N)n4)c3C#N)C(C)(C)C2)o1	Resorufin autofl 2.41e-08M, Rhodamine autofl 2.77e-08M, A488 fluor inconclusive, TexasRed autofl 5.86e-08M, Fluorescein autfl 1.18e-07M
CCN1CC=C2C(C#N)=C(N)C(C#N)(C#N)[C@H](c3cccc(OC)c3OC)[C@H]2C1	A488 fluor inconclusive, Fluorescein autfl 9.63e-08M
C[C@@]12C[C@H](O)[C@@H]3[C@H](CCC4=CC(=O)CC[C@]43C)[C@H]1CC[C@@H]2c1csc(-c2ccccc2)n1	none
CN1CC=C2C(C#N)=C(N)C(C#N)(C#N)[C@H](c3cccc(Cl)c3)C2C1 (stereo partly specified)	A488 fluor inconclusive, TexasRed autofl inconclusive, Fluorescein autfl 4.1e-08M
O=c1c(-c2cccs2)nc2cnc(Nc3ccccc3)nc2n1C[C@H]1CCCO1	A488 fluor inconclusive, Fluorescein autfl 4.25e-08M
CCCn1nc(-c2ccccc2)c2nc3ccccc3nc21	A488 fluor 1.1e-08M, Fluorescein autfl 2e-07M
COc1ccc(C2C=C(c3ccc(Br)cc3)Nc3nc(N4C(=O)CCC4=O)nn32)cc1 (stereo unspecified)	Fluorescein autfl 1.14e-08M
N=c1c(C(=O)NCc2ccco2)cc2c(=O)n3ccccc3nc2n1Cc1ccccc1	Fluorescein autfl 1.86e-08M
CCOC(=O)C1CCCN(c2nc3ccccc3nc2C(C#N)C(=O)OCCOC)C1 (stereo unspecified)	Fluorescein autfl inconclusive
CC1CN(c2nc3ccccc3nc2C(C#N)C(=O)NC2CCCCC2)CC(C)O1 (stereo unspecified)	A488 fluor 1.44e-08M, Fluorescein autfl 2.93e-07M
CC(C)N1CC=C2C(C#N)=C(N)C(C#N)(C#N)C(c3ccccc3)C2C1 (stereo unspecified)	A488 fluor inconclusive, Fluorescein autfl 1.58e-07M
COc1ccc(-c2c3c(=O)n(C)c(=O)n(C)c3c3nnc4ccccc4n23)cc1	Fluorescein autfl 1.4e-08M
COc1ccc(S(=O)(=O)C(C#N)c2nc3ccccc3nc2N2CCCCC2)cc1 (stereo unspecified)	Fluorescein autfl inconclusive
CCN1CC=C2C(C#N)=C(N)C(C#N)(C#N)C(c3cc(Cl)ccc3Cl)C2C1 (stereo unspecified)	Fluorescein autfl 2.4e-08M
COc1ccc(C2=CC(c3ccc(Cl)cc3)n3cnnc3N2)cc1OC (stereo unspecified)	A488 fluor inconclusive, Fluorescein autfl 3.52e-08M
CCN1C(=O)C2(C(C#N)=C(N)Oc3cc(C)oc(=O)c32)c2ccccc21 (stereo unspecified)	TexasRed autofl inconclusive
CCCCCNC(=O)C(C#N)c1nc2ccccc2nc1N1CCCC1 (stereo unspecified)	A488 fluor 2.89e-08M, Fluorescein autfl 5.52e-07M
CN1C(C(=O)Nc2ccccn2)=C(O)c2ccccc2S1(=O)=O	Fluorescein autfl 1.22e-08M!
CCNc1ncc2nc(-c3ccc(OC)cc3)c(=O)n(Cc3ccc(F)cc3)c2n1	Fluorescein autfl inconclusive
CCc1cc2c(=O)c(-c3nc4ccccc4[nH]3)coc2cc1OC(=O)N1CCOCC1	Fluorescein autfl 1.08e-08M
CCOC(=O)C1CCN(c2nc3ccccc3nc2C(C#N)C(=O)NCCc2ccccc2)CC1 (stereo unspecified)	Fluorescein autfl 2.3e-08M
Cc1ccc(-c2cc(-c3nnc(SCC(=O)N(C)CCC#N)n3N)c3ccccc3n2)cc1	Fluorescein autfl 1.06e-08M
CCCCOC(=O)C(C#N)c1nc2ccccc2nc1N1CCOCC1 (stereo unspecified)	A488 fluor inconclusive, Fluorescein autfl 2.89e-08M
COc1[nH]c(/N=C/c2ccccc2)c(C#N)c1C#N	Resorufin autofl inconclusive, Rhodamine autofl inconclusive, A488 fluor inconclusive, TexasRed autofl inconclusive, Fluorescein autfl 3.58e-08M
CCCC(=O)Nc1ccc(NC(=O)c2ccccc2Cl)nc1	Fluorescein autfl 1.1e-08M
COc1cccc(-c2ccc3ncnc(N4CCNCC4)c3c2)c1	Fluorescein autfl inconclusive
Cc1cc2c(c(=O)o1)C1(C(=O)N(CC(=O)O)c3ccccc31)C(C#N)=C(N)O2 (stereo unspecified)	Fluorescein autfl 1.3e-08M
Cc1cccc(OCC(=O)NCC(=O)n2nc(C)cc2C)c1	Fluorescein autfl 1.19e-08M
C[C@H]1CS(=O)(=O)CCN1/N=C\c1ccc([N+](=O)[O-])o1	none
CC1=CC(=C(C#N)c2nc3ccccc3s2)C=C(C)N1Cc1ccco1	A488 fluor inconclusive, Fluorescein autfl 1.94e-07M
Cc1ccc(C)c(S(=O)(=O)C(C#N)c2nc3ccccc3nc2N2CCCC2)c1 (stereo unspecified)	Fluorescein autfl 1.07e-08M
CC(=O)N[C@@H]1CONC1=O	Fluorescein autfl inconclusive
N[C@@H]1[C@@H]2[C@@H]3C[C@H]4N(CC[C@@]14C(=O)C(=O)O)CC3=CCO[C@@H]2CC(=O)O	Fluorescein autfl 1e-08M
CCCCn1c2nc3ccccc3nc2c2c(=O)n(CCC)cnc21	TexasRed autofl inconclusive
CCOC(=O)N1CC=C2C(C#N)=C(N)C(C#N)(C#N)[C@H](c3ccccc3OCC)[C@H]2C1	TexasRed autofl inconclusive, Fluorescein autfl inconclusive
Cc1ccc(-c2c3c(=O)n(C)c(=O)n(C)c3cn2N2CCOCC2)cc1	Fluorescein autfl inconclusive
N=c1c(C(=O)NCc2ccc3c(c2)OCO3)cc2c(=O)n3ccccc3nc2n1Cc1cccnc1	Fluorescein autfl inconclusive
Nc1nc(Cn2nnc(-c3ccccc3F)n2)nc(N2CCOCC2)n1	none
O=c1oc2c3c4c(cc2c(C(F)(F)F)c1CCN1CCOCC1)CCCN4CCC3	A488 fluor inconclusive, TexasRed autofl inconclusive, Fluorescein autfl 4.61e-08M

Screens deposited in PubChem BioAssay by National Center for Advancing Translational Sciences (NCATS).
